High-throughput results (PubChem BioAssay)
HepG2 tox = qHTS for Inhibitors of TGF-b: Cytotox Counterscreen | HepG2 CAGA-GFP viability, ATP luminescence, 18 h | Potency, µM (doses to about 46.1 µM), most hits filed as cytotoxic | 0.76% of 410,000 active | AID 588856, 2011
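HepG2 CAGA-GFP cells (1000/well, DMEM with 1% FBS) received compound, then TGF-beta at 500 pg/mL final, and were incubated 18 hours at 37 degrees C. Viability was read by CellTiter-Glo luminescence. Media-only wells were set as complete cell-killing and DMSO as no toxicity.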
HT1080-NT tox = qHTS for induction of synthetic lethality in tumor cells producing 2HG: qHTS for the HT-1080-NT fibrosarcoma cell line | HT-1080-NT fibrosarcoma viability, CellTiter-Glo ATP luminescence, 48 h | Potency, µM (doses to about 46.1 µM), usual class: cytotoxic | 1.6% of 360,000 active;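 note: NT is the 2HG producing partner of a matched IDH1 knockdown line; nearly all actives have a fitted effect of over 55% in size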
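HT-1080-NT fibrosarcoma cells (2HG-overproducing), 750 cells/well in RPMI with 5% FBS, dosed after 2 h and incubated 48 h at 37C. CellTiter-Glo luminescence normalized to DMSO and no-cell wells; concentration-response curves fitted and classed.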
S2 tox = Viability Counterscreen for Primary qHTS for Inhibitors of ATXN expression; S2 cells (HEK-293 line with an ATXN2-luciferase reporter) viability, CellTiter-Fluor protease fluorescence, 24 h; Potency, µM (doses to about 56.7 µM), most hits filed as cytotoxic; 0.49% of 400,000 active; AID 651635, 2014; note: nearly all actives have a fitted effect of over 40% in size
TGFb inhibitor = qHTS for Inhibitors of TGF-b; Potency, µM (top dose mostly 46.1 µM), hits mostly inhibitors; HepG2 CAGA-GFP TGF-b/SMAD3 reporter, GFP fluorescence, 18 h; TGF-beta stimulated, 500 pg/mL final; 1.2% of 410,000 active; note: nearly all actives have a fitted effect of over 65% in size
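Read-out: total well GFP (ex488/em500-530) summed from mean per-cell fluorescence. Cells: HEPG2 CAGA-GFP, 1% FBS DMEM, 18 h at 37 degrees C with 500 pg/mL final TGF-beta. Unstimulated wells served as the full-inhibition control; stimulated DMSO wells = 0%.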
ATXN2 expr inh = Primary qHTS for Inhibitors of ATXN expression. HEK-293 ATXN2-luciferase reporter, luminescence, 24 h. Potency, µM (doses to about 57 µM), most hits filed as inhibitors. 0.72% of 360,000 active; note: nearly all actives have a fitted effect of over 55% in size
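ATXN2-luciferase reporter cells (luciferase flanked by upstream and downstream ATXN2 gene portions) were treated 24 h at 37 °C with compounds at up to 57 uM. SteadyGlo luminescence gave expression; GF-AFC fluorescence gave viability.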
HT1080 IDH1KD tx = qHTS for induction of synthetic lethality in tumor cells producing 2HG: qHTS for the HT-1080-IDH1KD cell line; Potency, µM (titrated, usually from 46.1 µM), usual class: cytotoxic; HT-1080 IDH1 knockdown viability, ATP luminescence, 48 h; 2% of 360,000 active; AID 686971, 2013
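Cytotoxicity counter-line: IDH1KD HT-1080, 48 h, CellTiter-Glo. Curves classed by r2, magnitude and activity.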
Numbers stand for hits; - = inactive; ? = inconclusive; . = no result shown; ! = repeats disagree; [ ] = another dose, or the depositor's remark. The list is not random: actives were taken first. Their share in the collection is about 3.8%. Calls come from the whole dose curve; as a rule, active = well fitted curve in the direction sought with a large enough effect; inconclusive = small, poorly fitted or top-dose-only effect, or another doubt; inactive = no such curve, though single readings can be large; an effect the other way counts as inactive or inconclusive.

SMILES	HepG2 tox	HT1080-NT tox	S2 tox	TGFb inhibitor	ATXN2 expr inh	HT1080 IDH1KD tx
Cc1cc(C)c2nc(Cl)c(C3NC(=O)c4ccccc4N3)cc2c1 (stereo not drawn)	-	-	-	-	-	-
Nc1ncnc2c(C3OC(CO)C(O)C3O)c[nH]c12 (stereo not drawn)	3.2µM	0.23µM	.	-	?	0.15µM
COc1ccc(C(C)NC(=O)C2CCN(CCOc3ccc(Cl)cc3Cl)CC2)cc1OC (stereo not drawn)	-	23µM	?	?	?	?
Cc1ccc(CCNC(=O)CCN2N=C(c3ccc(C)cc3)CCC2=O)cc1	-	.	.	-	.	.
CCOc1ccc(/C=C/c2nc(C#N)c(N3CCN(CC)CC3)o2)cc1	-	.	.	-	.	.
CN1C(=O)/C(=N\OC(=O)c2cccc3ccccc23)c2ccccc21	-	13µM	-	?	-	?
O=C(Nc1ccc(F)cc1)C1CCCN(S(=O)(=O)c2cccc3cccnc23)C1 (stereo not drawn)	-	-	?	-	-	-
Cc1nn(-c2ccccc2)c(Cl)c1C(=O)N1CCN(c2ncnc3c2cnn3-c2ccccc2)CC1	-	21µM	.	?	18µM	?
CC(C)c1ccc(NC(=O)Nc2nc(C(C)N)cs2)cc1 (stereo not drawn)	-	?	.	17.8µM	?	20.6µM
Cc1ccc(N=Cc2c(C)[nH]n(-c3nc4ccccc4[nH]3)c2=O)cc1	0.398µM	2.91µM	-	-	?	3.26µM
CNC(=O)c1nnsc1S(=O)(=O)c1ccc(Cl)cc1	17.8µM	?	?	11.2µM	?	2.91µM
COCCNc1nc(Nc2ccc(C)cc2C)c2sc(-c3ccccc3)cc2n1	-	?	?	-	-	?
O=C(NCc1ccccn1)c1cnn(-c2nccc(-c3cc4ccccc4o3)n2)c1C1CC1	.	.	-	.	.	.
Cc1c(C(=O)NC2CCCC2)sc2ncnc(NCCN(C)C)c12	.	.	-	.	.	.
Cc1ccc(Cn2c(C)c3cnn(CC(=O)N4CCN(c5ccc(F)cc5)CC4)c(=O)c3c2C)cc1	-	.	.	?	.	.
Cc1cccc(C(=O)Nc2sc3c(c2C(=O)N2CCCCC2)CCC(C)C3)c1 (stereo not drawn)	-	.	-	-	-	.
COc1ccc(NC(=O)c2ccc(Cl)nc2)cc1S(=O)(=O)N1CCOCC1	-	-	-	-	.	-
Cc1nc(N)nc(N)c1CCCc1ccc(Cl)c(Cl)c1	-	8.2µM	?	?	?	1.2µM
CS(=O)(=O)c1ccc(-c2cccc3c2OC(CNC(=O)c2ccnc(Cl)c2)C3)cc1 (stereo not drawn)	.	.	-	.	.	.
Nc1[nH]c(C(=O)c2ccccc2)c(-c2ccc(Br)cc2)c1C(=O)NCCc1c[nH]c2ccccc12	.	-	22µM	.	?	-
COc1cc2c(NC3CCN(C)CC3)nc(N3CCCN(C)CC3)nc2cc1OCc1ccccc1	.	10µM	.	.	.	6.3µM
Cc1ccc(NCc2cccn2-c2nnc(N3CCC(C(=O)NCCc4ccc(Cl)cc4)CC3)s2)cc1	-	.	.	.	.	.
COc1ccc2c(c1OC)C(=O)N1c3ccccc3C(=O)N(Cc3ccco3)C21 (stereo not drawn)	-	.	.	?	.	.
COc1cc(OC)c(C2=NOC(C(=O)NCc3cccnc3)C2)cc1Cl (stereo not drawn)	-	?	-	-	.	?
COC(=O)N/N=C/c1ccccc1OCc1ccccc1	-	-	-	-	-	-
SMILES	HepG2 tox	HT1080-NT tox	S2 tox	TGFb inhibitor	ATXN2 expr inh	HT1080 IDH1KD tx
COc1cc(OC)c2c(-c3cccc(-c4ccoc4)c3)cc(=O)oc2c1	-	?	?	?	?	?
O=C(NC(c1ccc(-c2ccccc2)cc1)c1cnccn1)C1CCN(Cc2ccc3c(c2)OCO3)CC1 (stereo not drawn)	-	13µM	32µM	?	?	10µM
Cc1ccc(C(C)C)c(OCC(O)CN2CCN(c3ccccc3F)CC2)c1 (stereo not drawn)	-	.	.	16µM	.	.
CCOc1c(Br)cc(CNc2ccc3c(c2)OCCO3)cc1OC	-	2.9µM	-	?	-	1.2µM
Cc1ccc(Cn2c(SCc3ccc(C(=O)N4CCCCC4)cc3)nc3ccncc32)cc1	-	.	.	11.2µM	.	.
COC(=O)c1cc(C(=O)N2CCN(c3cccc(Cl)c3)CC2)cc([N+](=O)[O-])c1	-	0.52µM	-	-	-	0.46µM
O=C(CCCl)Nc1nnc(SCC(=O)NC2CCCC2)s1	-	15µM	-	?	-	29µM
COc1ccccc1CNc1nc(Nc2ccccc2OC)c2sccc2n1	-	-	-	-	-	-
NCCNC[C@@H]1COC2(CCCCCCCCCCC2)O1	-	14.6µM	-	?	-	?
c1ccc2sc(Sc3ncnc4sccc34)nc2c1	-	-	-	?	-	?
CCOC(=O)Cn1c(=O)n(C2CCCCC2)c2nc(-c3ccc(C(C)C)cc3)nc(C(N)=O)c21	-	.	-	?	-	.
CCOC(=O)C(C)Oc1cccc2c(=O)n(CC(=O)NCc3ccccc3)ccc12 (stereo not drawn)	-	0.52µM	?	?	-	0.52µM
O=C(CBr)c1ccc(Oc2ccc(C(=O)C[n+]3cccc(Br)c3)cc2)cc1	-	.	.	-	.	.
COC(=O)c1cc(NC(=O)c2cccc(F)c2)cc(C(=O)OC)c1	-	-	-	-	-	-
CSc1nc(-c2ccc(C)cc2)[nH]c1S(=O)(=O)c1ccccc1	-	-	-	-	-	23µM
COc1ccc(F)cc1-c1cc(NC=O)c2ncc(-c3cccc(C(F)(F)F)c3)n2c1	12.6µM	?	?	?	-	5.17µM
CCN(CC)CCN1C(=O)c2cccc3cc(N)cc(c23)C1=O	-	33µM	?	?	?	33µM
Cc1cc(N2CCOCC2)nc(SCc2c(Cl)cccc2Cl)n1	-	-	-	11µM	-	-
Cc1ccc(-n2nc3c(N4CCC(C(=O)NCCc5ccco5)CC4)nnc(C)c3c2C)cc1	-	?	-	?	-	?
Cc1ccnn1CC(=O)N/N=C/c1ccc([N+](=O)[O-])s1	-	?	-	11µM	?	-
Cc1ccc(NC(=O)CN2C(=O)c3cccnc3Sc3ccccc32)cc1C	-	.	.	-	.	.
CC[C@@H]1[C@H]2CCCC(=O)N3CC[C@@H](C[C@@H]1OC(=O)Nc1ccc4c(c1)OCO4)[C@@H]23	-	.	.	-	.	.
